The list is not random: actives were taken first. Their share in the collection is about 4.1%.
ssDAF12 agonist = activates DAF-12 receptor from parasite S. stercoralis; HEK293 ssDAF-12/GRIP1 lit1-tk-luc reporter, luminescence; % of 3 µM dafachronic acid response; activation, % at 6.8 µM; actives 1% (n = 370,000);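 active = activation above the mean over all tested compounds plus 3 SD, cut at about 0.9% in these data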
DAX1 inh-1 = blocks DAX1 repression of SF-1 activated StAR promoter; actives 1.1% (n = 370,000); inhibition, % at 6.8 µM; HEK293T StAR-luciferase reporter, SF-1/DAX-1 repression relief;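 active = inhibition above the mean over all tested compounds plus 3 SD, cut at about 3.6% in these data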;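 note: higher inhibition means more luminescence from relief of DAX-1 repression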
DAX1 inh-2 = NR0B1 (DAX1) inhibition. inhibition, % at 6.75 µM. P51843. actives 0.99% (n = 340,000). HEK293 Gal4-DAX1 luciferase reporter, luminescence. AID 504766;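 active = inhibition above the mean over all tested compounds plus 3 SD, cut at about 4.2% in these data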;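 note: inhibition shows as a rise in luminescence from relieved DAX1 repression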
Target sequence (P51843 207-470 limits assumed): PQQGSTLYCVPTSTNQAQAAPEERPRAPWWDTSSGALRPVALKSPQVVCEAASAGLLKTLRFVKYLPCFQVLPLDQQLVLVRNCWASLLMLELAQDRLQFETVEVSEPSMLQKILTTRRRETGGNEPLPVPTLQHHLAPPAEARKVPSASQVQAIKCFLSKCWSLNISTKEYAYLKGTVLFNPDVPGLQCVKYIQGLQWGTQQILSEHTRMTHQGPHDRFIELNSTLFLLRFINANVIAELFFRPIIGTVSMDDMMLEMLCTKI
hcDAF-12 act = activators of H. contortus DAF-12 nuclear receptor | HEK293 hcDAF-12 lit1-tk-luc reporter, luminescence; 0% DMSO, 100% Δ7-dafachronic acid | AID 652067 | actives 1.4% (n = 370,000) | activation, % at 6.8 µM;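 active = activation above the mean of all tested compounds plus 3 SD, cut at about 5.5% in these data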
hgDAF12 agonist = hgDAF-12 agonism, primary luciferase screen; HEK293 GAL4-hgDAF12 UAS-luciferase reporter, agonist luminescence; normalized to butyrate control; activation, % at 6.8 µM; actives 1.8% (n = 370,000); AID 687014;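 active = activation above a cutoff set at the mean of all screened compounds plus 3 SD, cut at about 10% in these data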
Of the large screens only hits and unclear results are named; the others gave an inactive call.

O=C(OCC(F)(F)F)c1cccc(COc2ccc3ccccc3c2)c1	DAX1 inh-1 5.6, hcDAF-12 act 6.1, hgDAF12 agonist 15
CCOc1cc(N(CC)CC)ccc1/C=C(/C#N)c1nc2ccccc2[nH]1	DAX1 inh-2 6.5
CN(C)c1cc[n+](CC(=O)N2c3ccccc3Sc3ccccc32)cc1	none
Cc1cc(=O)[nH]c(SCc2cccc3cccnc23)n1	DAX1 inh-2 5.2
CCc1cc2c(=O)c(-c3cnn(-c4ccccc4)c3)c(C)oc2cc1OCC(=O)Nc1ccc(F)c(F)c1	ssDAF12 agonist 1.9
COc1ccc(C(=O)c2c[nH]c3ccccc23)cc1	hgDAF12 agonist 11
N#C/C(=C/c1ccc(N2CCCCC2)o1)C(=O)Nc1ccc(Cl)cc1	hgDAF12 agonist 11.2
O=C(CN(Cc1ccco1)C(=O)c1cc(=O)[nH]c2ccccc12)Nc1ccccc1C(F)(F)F	DAX1 inh-2 6.3
CN1CCN(c2ccc(NC(=O)c3sc4ccccc4c3Cl)cc2)CC1	hgDAF12 agonist 10.6
CC(=O)OC1CCC2(C)C(CCC3C4CC=C(C(C)=O)C4(C)OC(=O)CC32)C1 (centres undefined)	none
COc1ccc(O)c(-c2cc(-c3cccc(Br)c3)n[nH]2)c1	none
CCOc1ccc(NC(=O)CN2CCN(c3ccc(F)cc3)CC2)cc1S(=O)(=O)N1CCCC1	ssDAF12 agonist 1.0
CC1Oc2ccccc2OC1C(=O)Nc1ccccn1 (centres undefined)	hcDAF-12 act 6.3
CC(=O)N1CSCC1C(=O)NNS(=O)(=O)c1cccc(C(F)(F)F)c1 (centres undefined)	DAX1 inh-2 6.3
CC(C)(C)Cc1c(-c2cccc(Cl)c2)nc2ccc(Br)cn12	ssDAF12 agonist 2.1 (no result: DAX1 inh-2)
COc1ccc(CNC(=O)CN(C)S(=O)(=O)c2ccc(Br)s2)cc1	none
COc1cc(C(=O)O/N=C(\N)c2cccc([N+](=O)[O-])c2)cc(OC)c1OC	DAX1 inh-2 5.1
CC(=O)c1nn(-c2ccc(Cl)cc2)cc1C(=O)c1ccccc1	none
COc1ccc(Nc2ncnc3c2oc2ccccc23)cc1	hgDAF12 agonist 11.8
COc1ccc(OCC(=O)N/N=C\c2ccco2)cc1	none
O=C(O)c1cccnc1C(=O)N1CCc2c([nH]c3ccccc23)C1C(F)(F)F (centres undefined)	none (no result: DAX1 inh-2)
Cc1ccc(S(=O)(=O)N(C)CC(=O)NCC(=O)Nc2ccc(F)c(F)c2F)cc1	DAX1 inh-2 4.7
Cc1ccc(C(=O)NC2CCCCN(C(C)C)C2=O)cc1 (centres undefined)	none (no result: DAX1 inh-2)
COc1ccc(CNC(=O)COC(=O)c2ccccc2OCC(=O)Nc2ccc(SC(F)F)cc2)cc1	DAX1 inh-2 6.5
CC(=O)Nc1ccc(-c2csc(Nc3cccc(C)n3)n2)cc1	hgDAF12 agonist 11
CCC[C@H]1[C@@H](OC(=O)NCc2ccccc2)CC[C@@]23CCCN2C(=O)CCC[C@@H]13	none (no result: DAX1 inh-1, DAX1 inh-2)
c1cncc(-c2nc3ccccc3s2)c1	none
CCOC(=O)C(=O)N(CC)C1CCS(=O)(=O)C1 (centres undefined)	ssDAF12 agonist 1.2
CCCCNC(=O)C[C@H]1C[C@@]2(C(=O)OC)C(=C[C@H](C3CCCC3)O[C@@H]2C)N(Cc2ccc(Cl)cc2Cl)C1=O	none (no result: DAX1 inh-2)
C=CCn1c(COc2ccc(Cl)cc2)nnc1SCC(=O)c1ccccc1	none (no result: DAX1 inh-2)
O=C(NNC1=C(C(=O)C(F)(F)F)CCC1)c1ccc(Cl)cc1	none
N#CCOc1ccccc1/C=C/c1nc2ccccc2c(=O)[nH]1	none
CCOc1ccc(NC(=O)c2cc(Cl)nc3ccccc23)cc1	DAX1 inh-2 4.3
CCCNC(=O)c1ccc2c(c1)S(=O)(=O)c1ccccc1C2=O	none
S=C(NCCc1ccccc1)Nc1ccc(Cl)cc1	hgDAF12 agonist 11
Cc1ccccc1/C(N)=N/OC(=O)c1ccc(F)cc1	none
